Inconclusive results are not listed. Active and inactive are the calls of the source. Calls follow the shape of the dose curve; as a rule, active = well fitted curve in either direction with a large enough effect (not every such curve was filed as active); inconclusive = small, poorly fitted or top-dose-only effect, or another doubt; inactive = flat fitted curve, though single readings scatter.
Biological target: Mitogen-activated protein kinase 10 (Mus musculus) (UniProt Q61831)
Test: JNK3 AlphaScreen Assay (AID 530);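 also: kinase came from lysate of stimulated human HepG2 cells; signal reports phosphorylation of biotinylated GST-cJun 1-79 at Ser73 with 10 µM ATP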
Conditions: JNK3 lysate, c-Jun phosphorylation; series mostly up to 57.1 µM; activity change, negative = inhibition: at the top concentration
How it was run: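 Activity was read by AlphaScreen after JNK3-containing HepG2 lysate (cytokine pre-activated) phosphorylated biotinylated GST-cJun with 10 uM ATP at room temperature. Phospho-Ser73 cJun antibody with Protein-A acceptor beads provided detection.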
% is scaled to controls: 0 for no effect and ±100 for the full control effect.

Compound | activity change, negative = inhibition
CCCCNC(=O)C(c1ccc(OCC(=O)OC)c(C(=O)OC)c1)N(CCc1ccccn1)C(=O)CCCCCN1C(=O)NC(c2ccc(-c3ccccc3)cc2)C(C(=O)OCc2ccccc2)=C1C (centres undefined) | -9.77% (inactive)
COC(=O)c1ccc(C(NC(=O)OCc2ccccc2)/C(=C/[C@@H](C)C(=O)NCCc2c[nH]c3ccccc23)c2cccnc2)cc1 (some centres undefined) | -10% (inactive)
COC(=O)c1ccc(C(NC(=O)OCc2ccccc2)/C(=C/[C@@H](C)C(=O)NCc2ccc(OC)c(OC)c2)c2cccnc2)cc1 (some centres undefined) | -2.68% (inactive)
CCCCNC(=O)C(c1ccc(-c2ccccc2)cc1)N(CCN1CCOCC1)C(=O)CCCCCN1C(=O)NC(c2ccc([N+](=O)[O-])cc2)C(C(=O)OCc2ccccc2)=C1C (centres undefined) | -29% (inactive)
CC(=O)N1[C@H](Cc2ccccc2)C=C[C@]1(C)C(=O)NCc1ccc(C)o1 | -0.0853% (inactive)
CCCCCCN(C(=O)CCCCCN1C(=O)NC(c2ccccc2-c2ccccc2)C(C(=O)OCc2ccccc2)=C1C)C(C(=O)NCCCC)c1ccc(OCC(=O)OC)c(C(=O)OC)c1 (centres undefined) | -15.7% (inactive)
CCCCCCN(C(=O)CCCCCN1C(=O)NC(C2CCCCC2)C(C(=O)OCc2ccccc2)=C1C)C(C(=O)NCCCC)c1ccc(OCC(=O)OC)c(C(=O)OC)c1 (centres undefined) | -4.39% (inactive)
COC(=O)c1ccc(C(NC(=O)OCc2ccccc2)/C(=C/[C@@H](C)C(=O)NCc2cccnc2)c2cccnc2)cc1 (some centres undefined) | 5% (inactive)
CCCCCCN(C(=O)CCCCCN1C(=O)NC(c2ccc(C(C)(C)C)cc2)C(C(=O)OCc2ccccc2)=C1C)C(C(=O)NCCCC)c1ccc(OCC(=O)OC)c(C(=O)OC)c1 (centres undefined) | -6.28% (inactive)
C[C@@H]1C=C[C@](Cc2ccccc2)(C(=O)NCC2CC2)N1C(=O)c1ccccc1 | 1.03% (inactive)
COC(=O)c1ccc(C(NC(=O)OCc2ccccc2)/C(C)=C/[C@@H](C)C(=O)NCCc2c[nH]c3ccc(OC)cc23)cc1 (some centres undefined) | -11.3% (inactive)
COC(=O)c1ccc(C(NC(=O)OCc2ccccc2)/C(C)=C/[C@@H](C)C(=O)NCc2nc3ccccc3s2)cc1 (some centres undefined) | -3.94% (inactive)
COC(=O)c1ccc(C(/C=C/[C@@H](C)C(=O)NCc2cc(C)n(C)n2)NC(=O)OCc2ccccc2)cc1 (some centres undefined) | -3.79% (inactive)
COC(=O)CNC(=O)C1(C)C=CCN1C(=O)c1ccccc1 (centres undefined) | -14.5% (inactive)
C=C(N(C)C)[C@]1(C)C[C@H]1[C@H](NC(=O)CNC(=O)OCc1ccccc1)c1ccccc1 | 2.25% (inactive)
COC(=O)c1ccc(C(NC(=O)OCc2ccccc2)/C(=C/[C@@H](C)C(=O)NCc2ccncc2)c2cccnc2)cc1 (some centres undefined) | -2.65% (inactive)
C[C@H](NC(=O)[C@@H]1C[C@H]1[C@@H](NC(=O)OCc1ccccc1)c1ccccc1)c1ccccc1 | -1.97% (inactive)
COC(=O)c1ccc(C(NC(=O)OCc2ccccc2)/C(=C/[C@@H](C)C(=O)Nc2ccc(OC)cc2)c2cccnc2)cc1 (some centres undefined) | -7.03% (inactive)
CCCCNC(=O)C(c1ccc(OCC(=O)OC)c(C(=O)OC)c1)N(CCc1ccccc1)C(=O)CCCCCN1C(=O)NC(c2ccc(-c3ccccc3)cc2)C(C(=O)OCc2ccccc2)=C1C (centres undefined) | -7.52% (inactive)
CC(C)CC1(C(=O)NCCc2c[nH]c3ccccc23)C=CCN1C(=O)c1ccccc1 (centres undefined) | -10.8% (inactive)

Compound | activity change, negative = inhibition
Cc1ccc(CNC(=O)C2(CC(C)C)C=CCN2C(=O)c2ccccc2)o1 (centres undefined) | -2.76% (inactive)
CC(=O)N1[C@H](Cc2ccccc2)C=C[C@]1(C)C(=O)NCCN1CCOCC1 | 3.26% (inactive)
CCCCCCN(C(=O)CCCCCN1C(=O)NC(c2ccc(Cl)cc2)C(C(=O)OCc2ccccc2)=C1C)C(C(=O)NCCCC)c1ccc(OCC(=O)OC)c(C(=O)OC)c1 (centres undefined) | -5.66% (inactive)
CN(C)c1ccc(CNC(=O)C2(C)C=CCN2C(=O)c2ccccc2)cc1 (centres undefined) | -17.1% (inactive)
C[C@]1(C(=O)NCCc2c[nH]c3ccccc23)C=C[C@@H](Cc2ccccc2)N1C(=O)c1ccccc1 | -12.7% (inactive)
COCCNC(=O)[C@@]1(C)C=C[C@@H](Cc2ccccc2)N1C(=O)c1ccccc1 | -2.52% (inactive)
COC(=O)c1ccc(C(NC(=O)OCc2ccccc2)/C(F)=C/[C@@H](C)C(=O)N[C@@H](CO)Cc2ccccc2)cc1 (some centres undefined) | 0.136% (inactive)
COC(=O)c1ccc(C(NC(=O)OCc2ccccc2)/C(=C/[C@@H](C)C(=O)NCc2cc(F)cc(F)c2)c2cccnc2)cc1 (some centres undefined) | 2.7% (inactive)
CCC[C@@H]1C[C@@]1(CCC)[C@@H](NP(=O)(c1ccccc1)c1ccccc1)c1ccc(C(=O)OC)cc1 | -1.59% (inactive)
CC1(C(=O)NCc2cc(F)cc(C(F)(F)F)c2)C=CC2(CCCCC2)N1C(=O)c1ccccc1 (centres undefined) | 4.02% (inactive)
COC(=O)[C@@H]1C[C@H]1[C@@H](NC(=O)c1ccc(Br)cc1)c1ccccc1 | 2.16% (inactive)
COC(=O)c1ccc(C(NC(=O)OCc2ccccc2)/C(=C/[C@@H](C)C(=O)N(C)Cc2cccnc2)c2cccnc2)cc1 (some centres undefined) | 1.67% (inactive)
CNC(=O)[C@@]1(Cc2ccccc2)C=C[C@@H](C)N1C(=O)OC | 25.3% (inactive)
CC(=O)N1C2(C=CC1(C)C(=O)NCCN1CCOCC1)CCCCC2 (centres undefined) | 2.62% (inactive)
CC(C)NC(=O)[C@@H]1C[C@H]1[C@@H](NC(=O)OCc1ccccc1)c1ccccc1 | -1.31% (inactive)
CC(C)CC1(C(=O)NCC2CC2)C=CCN1C(=O)c1ccccc1 (centres undefined) | -17.7% (inactive)
CCCC[C@@H]1C[C@H]1[C@@H](NP(=O)(c1ccccc1)c1ccccc1)c1ccccc1OC | 1.1% (inactive)
CC(=O)N1[C@H](C)C=C[C@]1(Cc1ccccc1)C(=O)NCCN1CCOCC1 | 0.355% (inactive)
CC1=C(C(=O)OCc2ccccc2)C(C2CCCCC2)NC(=O)N1CCCCCC(=O)O (centres undefined) | 27.3% (inactive)

— PubChem BioAssay (NCATS)
